About 2,000 (36%) of roughly 5,500 compounds were called active. About 18% were inconclusive and are not listed. Cut-off read from the data, not from the text of the source: active = normalized growth mostly below about 0.91 (no sharp cut-off); inconclusive = no clear call, values can overlap the other calls; inactive = mostly above about 0.92. This is one part of the list.
Assay: chemical genetic growth profiling, strain panel (AID 1159580);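 note: tested at 20 µM; growth read once vehicle control cultures reached saturation at 30 °C; 1 = growth at the plate median or of vehicle wells; lower values mean less growth of the strain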
Settings: growth OD

Measured: normalized growth

O=C1CC2OCC=C3CN4CC[C@]56c7ccccc7N1C5[C@H]2[C@H]3CC46 (some centres not stated)
inactive: S. cerevisiae deletion strains, locus YJR075W, strain HOC1, stronger effect = lower value 1.01 | S. cerevisiae deletion strains, locus YKL009W, strain mrt4, stronger effect = lower value 1 | S. cerevisiae deletion strains, locus YKL068W, stronger effect = lower value 1 | S. cerevisiae deletion strains, locus YKL085W, strain MDH1 (second series), stronger effect = lower value 1 | S. cerevisiae deletion strains, locus YKL085W, strain MDH1, stronger effect = lower value 1 | S. cerevisiae deletion strains, locus YKL160W, strain elf1, stronger effect = lower value 1.03 | S. cerevisiae deletion strains, locus YKL190W, strain CNB1, stronger effect = lower value 1.01 | S. cerevisiae deletion strains, locus YKR001C, strain vps1, stronger effect = lower value 0.996 | S. cerevisiae deletion strains, locus YKR026C, strain gcn3, stronger effect = lower value 1.04 | S. cerevisiae deletion strains, locus YKR091W, strain srl3, stronger effect = lower value 1.01 | S. cerevisiae deletion strains, locus YLL001W, strain dnm1, stronger effect = lower value 1.03 | S. cerevisiae deletion strains, locus YLL026W, stronger effect = lower value 1.01 | S. cerevisiae deletion strains, locus YLL041C, strain sdh2, stronger effect = lower value 1.02 | S. cerevisiae deletion strains, locus YLR027C, strain aat2, stronger effect = lower value 1.03 | S. cerevisiae deletion strains, locus YLR039C, strain RIC1, stronger effect = lower value 1.03 | S. cerevisiae deletion strains, locus YLR058C, strain SHM2, stronger effect = lower value 1.02 | S. cerevisiae deletion strains, locus YLR102C, strain apc9, stronger effect = lower value 1 | S. cerevisiae deletion strains, locus YLR113W, strain HOG1, stronger effect = lower value 0.938 | S. cerevisiae deletion strains, locus YLR221C, strain rsa3, stronger effect = lower value 1.02 | S. cerevisiae deletion strains, locus YLR258W, strain gsy2, stronger effect = lower value 1.03 | S. cerevisiae deletion strains, locus YLR262C, strain YPT6 (second series), stronger effect = lower value 1.05 | S. cerevisiae deletion strains, locus YLR262C, strain YPT6, stronger effect = lower value 1.1 | S. cerevisiae deletion strains, locus YLR268W, strain sec22, stronger effect = lower value 0.994 | S. cerevisiae deletion strains, locus YLR320W, strain mms22, stronger effect = lower value 1.03 | S. cerevisiae deletion strains, locus YLR330W, strain CHS5, stronger effect = lower value 1.01 | S. cerevisiae deletion strains, locus YLR342W, strain FKS1 (second series), stronger effect = lower value 0.999 | S. cerevisiae deletion strains, locus YLR342W, strain FKS1, stronger effect = lower value 1.01 | S. cerevisiae deletion strains, locus YLR357W, strain rsc2, stronger effect = lower value 1.03 | S. cerevisiae deletion strains, locus YLR370C, strain arc18, stronger effect = lower value 1.03 | S. cerevisiae deletion strains, locus YLR371W, strain rom2, stronger effect = lower value 0.993 | S. cerevisiae deletion strains, locus YLR384C, strain iki3, stronger effect = lower value 1.03 | S. cerevisiae deletion strains, locus YLR418C, strain cdc73, stronger effect = lower value 0.961 | S. cerevisiae deletion strains, locus YML016C, strain PPZ1, stronger effect = lower value 1.01 | S. cerevisiae deletion strains, locus YML032C, strain rad52, stronger effect = lower value 0.995 | S. cerevisiae deletion strains, locus YML120C, strain ndi1, stronger effect = lower value 1.02 | S. cerevisiae deletion strains, locus YML124C, strain tub3, stronger effect = lower value 0.999 | S. cerevisiae deletion strains, locus YMR058W, strain fet3, stronger effect = lower value 1.02 | S. cerevisiae deletion strains, locus YMR078C, strain ctf18, stronger effect = lower value 0.998 | S. cerevisiae deletion strains, locus YMR125W, strain sto1, stronger effect = lower value 1.02 | S. cerevisiae deletion strains, locus YMR129W, stronger effect = lower value 1.03 | S. cerevisiae deletion strains, locus YMR205C, strain PFK2, stronger effect = lower value 1.05 | S. cerevisiae deletion strains, locus YMR223W, strain ubp8, stronger effect = lower value 0.989 | S. cerevisiae deletion strains, locus YMR231W, strain pep5, stronger effect = lower value 1.03 | S. cerevisiae deletion strains, locus YMR263W, strain SAP30, stronger effect = lower value 1.01 | S. cerevisiae deletion strains, locus YMR307W, strain GAS1, stronger effect = lower value 0.979 | S. cerevisiae deletion strains, locus YNL067W, strain RPL9B, stronger effect = lower value 1.01 | S. cerevisiae deletion strains, locus YNL071W, strain lat1, stronger effect = lower value 1.01 | S. cerevisiae deletion strains, locus YNL128W, strain TEP1, stronger effect = lower value 1.01 | S. cerevisiae deletion strains, locus YNL153C, strain GIM3, stronger effect = lower value 1.02 | S. cerevisiae deletion strains, locus YNL183C, strain NPR1, stronger effect = lower value 0.933 | S. cerevisiae deletion strains, locus YNL209W, strain ssb2, stronger effect = lower value 1.02 | S. cerevisiae deletion strains, locus YNL233W, strain BNI4, stronger effect = lower value 1.01 | S. cerevisiae deletion strains, locus YNL248C, strain rpa49, stronger effect = lower value 1.04 | S. cerevisiae deletion strains, locus YNL250W, strain rad50, stronger effect = lower value 1 | S. cerevisiae deletion strains, locus YNL271C, strain bni1, stronger effect = lower value 0.997 | S. cerevisiae deletion strains, locus YNL298W, strain CLA4, stronger effect = lower value 0.993 | S. cerevisiae deletion strains, locus YNL307C, strain MCK1, stronger effect = lower value 0.994 | S. cerevisiae deletion strains, locus YNL322C, strain KRE1 (second series), stronger effect = lower value 1.03 | S. cerevisiae deletion strains, locus YNL322C, strain KRE1, stronger effect = lower value 1.01 | S. cerevisiae deletion strains, locus YNR049C, strain mso1, stronger effect = lower value 1.01 | S. cerevisiae deletion strains, locus YNR052C, strain pop2, stronger effect = lower value 0.997 | S. cerevisiae deletion strains, locus YOL006C, strain TOP1, stronger effect = lower value 1.03 | S. cerevisiae deletion strains, locus YOL012C, strain htz1 1.63 | S. cerevisiae deletion strains, locus YOL147C, strain pex11, stronger effect = lower value 0.995 | S. cerevisiae deletion strains, locus YOR001W, strain rrp6, stronger effect = lower value 1.04 | S. cerevisiae deletion strains, locus YOR061W, strain CKA2, stronger effect = lower value 1.01 | S. cerevisiae deletion strains, locus YOR069W, strain VPS5, stronger effect = lower value 1.01 | S. cerevisiae deletion strains, locus YOR070C, strain gyp1, stronger effect = lower value 1.01 | S. cerevisiae deletion strains, locus YOR080W, strain dia2, stronger effect = lower value 1.04 | S. cerevisiae deletion strains, locus YOR083W, strain WHI5, stronger effect = lower value 1.02 | S. cerevisiae deletion strains, locus YOR106W, strain vam3, stronger effect = lower value 1.04 | S. cerevisiae deletion strains, locus YOR136W, strain idh2, stronger effect = lower value 0.985 | S. cerevisiae deletion strains, locus YOR144C, strain elg1, stronger effect = lower value 1 | S. cerevisiae deletion strains, locus YOR184W, strain ser1, stronger effect = lower value 0.979 | S. cerevisiae deletion strains, locus YOR231W, strain MKK1, stronger effect = lower value 0.955 | S. cerevisiae deletion strains, locus YOR265W, strain rbl2, stronger effect = lower value 1.03 | S. cerevisiae deletion strains, locus YOR270C, strain vph1, stronger effect = lower value 1.05 | S. cerevisiae deletion strains, locus YOR290C, strain snf2, stronger effect = lower value 1.02 | S. cerevisiae deletion strains, locus YOR316C, strain cot1, stronger effect = lower value 1 | S. cerevisiae deletion strains, locus YPL051W, strain arl3, stronger effect = lower value 1.03 | S. cerevisiae deletion strains, locus YPL055C, strain LGE1, stronger effect = lower value 1.03 | S. cerevisiae deletion strains, locus YPL078C, strain atp4, stronger effect = lower value 1.02 | S. cerevisiae deletion strains, locus YPL106C, strain sse1, stronger effect = lower value 1.03 | S. cerevisiae deletion strains, locus YPL240C, strain hsp82, stronger effect = lower value 1.03 | S. cerevisiae deletion strains, locus YPL241C, strain CIN2, stronger effect = lower value 0.978 | S. cerevisiae deletion strains, locus YPL256C, strain CLN2, stronger effect = lower value 0.951 | S. cerevisiae deletion strains, locus YPR119W, strain clb2, stronger effect = lower value 0.995 | S. cerevisiae deletion strains, locus YPR141C, strain kar3, stronger effect = lower value 1 | S. cerevisiae deletion strains, locus YPR163C, strain tif3, stronger effect = lower value 0.996 | S. cerevisiae deletion strains, locus YPR167C, strain met16, stronger effect = lower value 1.01 | S. cerevisiae deletion strains, strain wtn01, stronger effect = lower value 0.993 | S. cerevisiae strains, strain wild type, stronger effect = lower value 1.01

From PubChem BioAssay AID1159580 (chemical genetic matrix, 2015)
